# S2 tox: Viability Counterscreen for Primary qHTS for Inhibitors of ATXN expression. S2 cells (HEK-293 line with an ATXN2-luciferase reporter) viability, CellTiter-Fluor protease fluorescence, 24 h. Potency, µM (top dose mostly 56.7 µM), actives largely listed as cytotoxic. 400,000 tested, 0.49% active; also: nearly all actives have a fitted effect of over 40% in size
# HepG2 viability: qHTS for Inhibitors of TGF-b: Cytotox Counterscreen. 410,000 tested, 0.76% active. HepG2 CAGA-GFP viability, ATP luminescence, 18 h. Potency, µM (top dose mostly 46.1 µM), for inactives: top-dose activity change, negative = cytotoxicity, hits mostly cytotoxic. AID 588856, 2011
#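 CellTiter-Glo luminescence gave cytotoxicity after 18 hours at 37 degrees C. The cells were HepG2 CAGA-GFP in 1% FBS DMEM, stimulated with 500 pg/mL TGF-beta after compound addition. %Activity was normalised to no-cell wells (complete cell-killing) and DMSO (no toxicity), and curves were fitted and classified.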
# DT40 TDP1 no CPT: qHTS for Inhibitors of human tyrosyl-DNA phosphodiesterase 1 (TDP1): qHTS in cells in absence of CPT; 420,000 tested, 15% active; DT40 Tdp1-/- hTDP1 cells, no CPT, ATP luminescence, 48 h; Potency, µM (highest dose often 46.2 µM), inactives show top-dose activity change, negative = growth inhibition, most hits filed as inhibitors; also: % is scaled to controls: 0 for no effect and ±100 for the full control effect; nearly all actives have a fitted effect of over 55% in size
#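 Growth of hTDP1-complemented DT40 Tdp1-knockout cells is measured by ATP luminescence after at least 48 hr compound exposure at 37 °C, with DMSO substituting for the 20 nM CPT used in the parallel screen.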
# TGFb SMAD3 inh: qHTS for Inhibitors of TGF-b | Potency, µM (highest dose often 46.1 µM), without a hit: at the top dose activity, negative = inhibition, usual class: inhibitors | HepG2 CAGA-GFP TGF-b/SMAD3 reporter, GFP fluorescence, 18 h; TGF-beta stimulated, 500 pg/mL final | 410,000 tested, 1.2% active; also: % is scaled to controls: 0 for no effect and ±100 for the full control effect; nearly all actives have a fitted effect of over 65% in size
#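 Read-out: total well GFP (ex488/em500-530) summed from mean per-cell fluorescence. Cells: HEPG2 CAGA-GFP, 1% FBS DMEM, 18 h at 37 degrees C with 500 pg/mL final TGF-beta. Unstimulated wells served as the full-inhibition control; stimulated DMSO wells = 0%.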
# ATXN2 expr inh: Primary qHTS for Inhibitors of ATXN expression | Potency, µM (doses to about 57 µM), for the others: top-dose activity change, negative = inhibition, usual class: inhibitors | 360,000 tested, 0.72% active | HEK-293 ATXN2-luciferase reporter, luminescence, 24 h; also: % is scaled to controls: 0 for no effect and ±100 for the full control effect; nearly all actives have a fitted effect of over 55% in size
#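 ATXN2-luciferase reporter cells (luciferase flanked by upstream and downstream ATXN2 gene portions) were treated 24 h at 37 °C with compounds at up to 57 uM. SteadyGlo luminescence gave expression; GF-AFC fluorescence gave viability.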
# DT40 TDP1 CPT: qHTS for Inhibitors of human tyrosyl-DNA phosphodiesterase 1 (TDP1): qHTS in cells in presence of CPT; chicken DT40 Tdp1-/-;hTDP1 cells + 20 nM CPT, ATP luminescence, 48 h; Potency, µM (highest dose often 46.2 µM), inactives show at the highest dose activity change, negative = growth inhibition, actives largely listed as inhibitors; 420,000 tested, 12% active; AID 686979, 2013; also: % is scaled to controls: 0 for no effect and ±100 for the full control effect; nearly all actives have a fitted effect of over 55% in size
#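 Chicken DT40 Tdp1-/- cells stably complemented with human TDP1 were seeded at 400 cells/well in medium containing 20 nM camptothecin, exposed to pin-transferred compounds, and grown at 37 °C for at least 48 hr. Viability was read as ATP luminescence.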
# * marks the source's active call; other numbers are inactive results; i = inactive; ? = inconclusive; . = not tested or not shown; ! = a repeat was not active; [ ] = another dose, or the depositor's remark. An excerpt weighted towards active compounds, which were near 17% of everything screened. Calls follow the shape of the dose curve; as a rule, active = well fitted curve in the direction sought with a large enough effect; inconclusive = small, poorly fitted or top-dose-only effect, or another doubt; inactive = no such curve, though single readings can be large; an effect the other way counts as inactive or inconclusive. Potency is read from the fitted curve at half-maximal effect.
SMILES,S2 tox,HepG2 viability,DT40 TDP1 no CPT,TGFb SMAD3 inh,ATXN2 expr inh,DT40 TDP1 CPT
COc1ccc(-c2nc3c(c(SC)n2)Cc2c(CO)cnc(C)c2O3)cc1,.,1%,-10%,18%,.,-6%
c1cc2c(cc1-c1cnc3n1CCC3)OCCO2,i,-13%,?,-15%,?,18µM*
COc1ccc(-n2nc3c(N4CCC(C(=O)NCC(C)c5ccccc5)CC4)nnc(C)c3c2C)cc1 (stereo not drawn),?,-36%,?,?,?,?
O=C(Nc1ccc(CN2CCOCC2)cc1)c1ccc(-c2cc(Cl)ccc2Cl)o1,?,-24%,23µM*,-24%,?,?
CCC(C)[C@H]1O[C@]2(C=C[C@@H]1C)C[C@@H]1C[C@@H](C/C=C(\C)[C@@H](O[C@H]3C[C@H](OC)[C@@H](O[C@H]4C[C@H](OC)[C@H](NC(C)=O)[C@H](C)O4)[C@H](C)O3)[C@@H](C)/C=C/C=C3\CO[C@@H]4[C@H](O)C(C)=C[C@@H](C(=O)O1)[C@]34O)O2 (stereo partly drawn),3.2µM*!,.,2.7µM*,.,.,4.2µM*
CC(C)CN1CCN(C(=O)COC(=O)c2ccc(S(C)(=O)=O)c([N+](=O)[O-])c2)CC1,32µM*,4.5µM*,.,4.5µM*,-27%,.
Cc1cc(C(=O)N2CCN(c3ccccc3F)CC2)c2c(C)nn(-c3ccccc3)c2n1,i,-7%,?,-8%,-21%,?
COc1ccc(/C=N/NC2=NS(=O)(=O)c3ccccc32)cc1OC,i,-1%,-4%,1%,16%,-16%
COC(=O)c1ccc2nc(-c3cccc(Cl)c3)c(CC3CCCCC3)n2c1,i,.,-17%,.,33%,5%
Cn1nnnc1SCC(=O)NC1CCCc2ccccc21 (stereo not drawn),i,2%,-4%,-17%,-7%,7%
O=C(O)CSc1ncnc2nc[nH]c12,i,-3%,-10%,0%,0%,-7%
O=C(Nc1ccnn1C1CCN(CCCC2CCCC2)CC1)c1ccccc1Cl,i,-39%,?,?,-21%,?
COC(=O)C1=C/CCCN(C(c2ccccc2)c2ccccc2)/C=C\1C(=O)OC,i,3%,-85%,1%,.,?
OCc1cc(-c2ccc(Cl)c(Cl)c2)on1,i,-18%,-16%,5%,-10%,8%
CC1=C(C(=O)N(C)C)CC(CC(=O)NCCc2ccccn2)C(=O)N1Cc1ccc(C(C)(C)C)cc1 (stereo not drawn),i,-6%,-27%,16%,1%,?
N=c1ccn(Cc2ccc(F)cc2)cc1,i,20%,10µM*,-17%,.,?
Fc1ccc(/C=N/NC(=S)Nc2ccc(Cl)cc2)cc1F,i,9%,23µM*,8%,43%,?
Cc1nn(C)cc1CN1CCOc2ccc(C(C)(O)COc3ccccc3)cc2C1 (stereo not drawn),i,.,-19%,.,.,25%[9.04 µM]
Cc1c(C(=O)NCC(C)(C)N2CCOCC2)cnn1-c1ncc2c(n1)-c1ccccc1CC2,i,.,-27%,.,.,?
Oc1c(Cl)cc(Cl)c2cccnc12,?,-22%,8.2µM*,?,24µM*!,18µM*
COc1cccc(N(C(=O)c2snc(C(N)=O)c2N)C(C(=O)NCC2CCCO2)c2cccs2)c1 (stereo not drawn),i,-1%,16µM*,20%,8%,?
CCN(CC)S(=O)(=O)c1ccc(NC(=O)Nc2cccc(C(F)(F)F)c2)cc1,?,11µM*,2.6µM*,?,20µM*,2.6µM*
Cc1cc(/C=C2/C(=N)N3C(c4ccccc4)=CSC3=NC2=O)c(C)n1-c1ccccc1,.,18%,13µM*,13%,24%,13µM*
Cc1ccc(N(C(=O)c2ccco2)C(C(=O)NC2CCCC2)c2cccnc2)cc1C (stereo not drawn),i,-13%,-7%,-19%,-2%,-6%
CC#CCC(C)[C@H](O)/C=C/[C@@H]1[C@H]2C/C(=C/CCCC(=O)O)C[C@H]2C[C@H]1O (stereo partly drawn),i,.,-2%,.,.,15%
SMILES,S2 tox,HepG2 viability,DT40 TDP1 no CPT,TGFb SMAD3 inh,ATXN2 expr inh,DT40 TDP1 CPT
O=C(CSCc1ccc(F)cc1)N1CCN(c2ccc(Cl)cc2)CC1,.,-38%,21µM*,?,.,16µM*
O=S(=O)(Nc1ccccc1)c1ccc(-c2csnn2)cc1,i,-60%,23µM*,-11%,-22%,?
CCCCN(Cc1ccccc1)S(=O)(=O)c1cc2c(cc1Br)CC(C)N2C(C)=O (stereo not drawn),?,6%,18µM*,?,?,18µM*
Cc1cc(Cl)nc2nc(Cl)ccc12,.,11%,5.6µM*,41%,.,?
CC(Oc1ccc2c(-c3ccccc3)cc(=O)oc2c1)C(=O)NCCCn1ccnc1 (stereo not drawn),i,-6%,15µM*,21%,-16%,23µM*
CN(C)C(CNc1ccc(S(C)(=O)=O)cc1[N+](=O)[O-])Cc1ccccc1 (stereo not drawn),i,0%,-23%,18%,-28%,0%
Cc1ccc(CN2CCc3nc(Nc4ccc5c(c4)OCCO5)ncc3C2)cc1,?,-41%,21µM*,-5%,-15%,?
N=c1sccn1CC(=O)Nc1ccccc1Sc1ccccc1,i,4%,?,-5%,-12%[11.3 µM],-21%
C[C@@H]1CC=C[C@H]2[C@H]1C(=O)N(Cc1ccccc1)[C@H]2c1cccc([N+](=O)[O-])c1,i,2%,23µM*,-26%,1%,21µM*
CC(=O)c1ccc(-c2cc(F)cc3c2OC(CNC(=O)C(C)N2CCOCC2)C3)s1 (stereo not drawn),i,.,?,.,.,?
Cc1ccc(CN2C(=O)CC(Nc3ccc(N4CCOCC4)cc3)C2=O)cc1 (stereo not drawn),?,-7%,?,7%,.,-16%
Cc1nn(-c2ccccc2)c(C)c1CC(=O)NCC1Cc2cc(-c3cncnc3)ccc2O1 (stereo not drawn),i,.,-9%,.,.,7%[9.04 µM]
